Experimental data: PubChem BioAssay (NCI)
Compounds without any hit were thinned out: in the full panel of roughly 83,000, 20% have a hit.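 Testing used 96-well plates and a 48-hour single-concentration exposure. Example: -40 means 40% of the starting cells died.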 A number with no mark means an inactive call. Activity calls are given as the source filed them. The calls were made as follows: active = growth percent below 10; inactive = the rest.

Each molecule was assayed on HL-60(TB) leukemia (assay: NCI-60 one-dose screen, 48 h (100 = growth as untreated, 0 = no growth, -100 = all killed)). Details: 10 µM unless noted.

| SMILES | growth |
| --- | --- |
| CCN(CC)CCCC(C)NCc1ccccc1 (stereo not given) | 105% |
| COc1ccc(S(=O)(=O)Nc2cc(/C=C\c3cc(OC)c(OC)c(OC)c3)ccc2OC)cc1 | -31.6% (active) |
| CN1CCN(Cc2ccc(NC(=O)c3cncc(C#Cc4cncc5nccnc45)c3)cc2C(F)(F)F)CC1 | 1.66% (active) |
| CCOC(=O)n1cnc2c(Cl)ncnc21 | 106% |
| Oc1ccc(Nc2ccc3ccccc3c2)cc1 | 54.9% |
| Cc1nc2ccccc2c(/C=C/c2ccccc2)c1C(=O)/C=C/c1ccc(Cl)cc1 | 1.63% (active) |
| COc1ccc2c(c1)N(CCO)C1=C(C(=O)OC1)C2c1ccccc1 (stereo not given) | -20% (active) |
| CC1CN(CCO)CC(C)O1 (stereo not given) | 102% |
| CN1C(=O)[C@H]2c3c1cccc3[C@@]13NC(=O)O[C@H]1[C@H](CCC3(C)C)C2(C)C | 97.9% |
| O=NN(CC(=O)NNc1ccccc1)CC(=O)NNc1ccccc1 | 31.6% |
| CN(C)CCCN1c2ccccc2CCc2ccc(Cl)cc21 | 80.2% |
| OB(O)c1ccsc1-c1nc2ccc3[nH]ncc3c2c2c1CCCC2 | 52.2% |
| COc1ccc2c(c1)oc1c(C)c3c(c(C)c12)C(=O)N(CCN1CCOCC1)C3=O | 87.6% |
| Cc1ccc(NC(=S)N2CCOCC2)cc1C | 103% |
| CC1Cc2c(ncnc2-n2cnc3ccccc32)N(C)c2ccccc21 (stereo not given) | 15.9% |
| CN(C)c1ccc(/C=N/NC(=O)c2cccc3ccccc23)c(Cl)c1 | -2.75% (active) |
| CCCCCCNC(=O)Nc1ccc2cc3ccc(NC(=O)NCCCCCC)cc3nc2c1 | -49% (active) |
| O=C(O)c1cn(C2CC2)c2cc(N3CCN(C(=O)CSc4nnc(-c5ccc(Cl)cc5)n4-c4ccccc4)CC3)c(F)cc2c1=O | 91.1% |
| Clc1cc(Cl)c(OCC#CI)cc1Cl | 47.6% |
| O=C(O)c1ccc(NC(=O)c2ccc(-c3cccc([N+](=O)[O-])c3)o2)cc1 | 105% |

| SMILES | growth |
| --- | --- |
| O=C1/C(=C/c2ccc(O)c(O)c2)COc2ccc(-c3ccccc3)cc21 | -15.8% (active) |
| CN1C(=O)N(C)C2Nn3c(s/c(=C\c4ccccc4)c3=O)=NC21 (stereo not given) | 95.2% |
| CCN(Cc1ccccc1)c1ccc(C=O)cc1 | 85.2% |
| COc1ccc(-c2[nH]nc(N)c2-c2cc(OC)c3c(c2)OCO3)cc1 | 20.5% |
| COc1ccc(C(C#N)=C2C=CC(=NO)C=C2)cc1 | 52.4% |
| N#Cc1nc(-c2ccc(F)cc2)oc1S(=O)(=O)N1CCCCC1 | 32.4% |
| COc1cc(/C=N/Nc2ncnc3c2c(C)nn3-c2ccc(F)cc2)ccc1O | 98.3% |
| Cc1cc(C)c2c(c1)N1OC(C2)C[C@H]1/C=C/c1ccccc1 (stereo not given in full) | 82.2% |
| CC(=O)c1ccc(Cc2ccc(C(C)=O)s2)s1 | 86.5% |
| N#Cc1c(-c2ccc(F)cc2)nc(N/N=C/c2c[nH]c3ccccc23)nc1N1CCOCC1 | 2.62% (active) |
| CNC1=CC(=O)c2c(C(=O)OC)c(C)[n+]([O-])c(C)c2C1=O | 29% |
| Cn1[nH]cc(/C=N/C(N)=O)c1=O | 110% |
| Cn1cc(-c2csc(-c3cn(CCN)c4ccccc34)n2)c2cccnc21 | 26.5% |
| COc1ccc(Nc2nccc(N3CCN(c4c5ccc(Cl)cc5nc5ccc(OC)cc45)CC3)n2)cc1 | 15.4% |
| C1=C(c2ccccc2)C(c2ccc(OCCN3CCCCC3)cc2)Oc2ccccc21 (stereo not given) | 62.7% |
| O=[N+]([O-])c1ccc(Sc2nc(Cl)nc(NC3CCCC3)n2)cc1 | -26% [100 µM] (active) |
| Nc1nc(Nc2ccc(F)cc2)nn1C(=O)c1cc(Cl)ccc1Cl | 65.1% |
| CCN(CC)CCSCCCNc1c2ccc(Cl)cc2nc2ccc(OC)cc12 | -35.4% (active) |
| CCOC(=O)c1nc(Nc2cc(C)[nH]n2)c2ccccc2n1 | 106% |
| CC[C@H](Nc1nc(C)nc(N)c1C#N)c1nc2cccc(NCc3ccc(C(=O)NO)cc3)c2c(=O)n1-c1ccccc1 | -30.5% (active) |
